# Assay results as given in the supplement of paper PMC4894684.
# Structures can show the parent of a compound that is named as a salt. ± gives the standard deviation of the averaged measurements.
# System: Toxoplasma gondii RH (in HFF)
# Experiment: parasite growth relative to the screen mean (all compounds = 100%); higher = less inhibition of parasite growth
# Settings: 5 µM; 72 h; oxygen 21 %
# Procedure, shortened: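 Values give growth relative to the screen mean. The screen mean (all compounds) is set at 100%, and two screens were averaged. Compounds at 5 µM final were placed on confluent human foreskin fibroblasts, which were infected within 2 h with RH β-Gal–GFP Toxoplasma (MOI 1:5) and kept 72 h at 21% O2 before a CPRG β-Gal readout against in-plate standard curves.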
row,Compound,parasite growth
1,Cc1cccc(C(C)c2c[nH]cn2)c1C (stereo not drawn) [Medetomidine hydrochloride],24.7 ± 22%
2,C[C@@H]1O[C@@H](O[C@H]2C[C@@H](O)[C@]3(CO)[C@H]4[C@H](O)C[C@]5(C)[C@@H](C6=CC(=O)OC6)CC[C@]5(O)[C@@H]4CC[C@]3(O)C2)[C@H](O)[C@H](O)[C@H]1O [Ouabain],52.8 ± 8.2%
3,CN(C(=O)Cc1ccccc1)C(CN1CCCC1)c1ccccc1 (stereo not drawn) [N-MPPP Hydrochloride],112.4 ± 0.63%
4,Oc1ccc2c3c1O[C@H]1c4[nH]c5c(c4C[C@@]4(O)[C@@H](C2)N(CC2CC2)CC[C@]314)C[C@@]1(O)[C@H]2Cc3ccc(O)c4c3[C@@]1(CCN2CC1CC1)[C@H]5O4 [nor-Binaltorphimine dihydrochloride],123 ± 3.2%
5,c1ccc2c(c1)OCC(C1=NCCN1)O2 (stereo not drawn) [Idazoxan hydrochloride],111 ± 8.1%
6,O=C(CCCN1CCC2(CC1)C(=O)NCN2c1ccccc1)c1ccc(F)cc1 [Spiperone hydrochloride],99.8 ± 36%
7,O=c1ccc2[nH]cc(C3=CCNCC3)c2[nH]1,65.2 ± 3.1%
8,CC(C)n1cnc2c(C(=O)N[C@H]3CN4CCC3CC4)cc(Cl)cc21,71.5 ± 9.6%
9,CCCN[C@@H]1CCc2c(OC)cccc2[C@@H]1C [(+)-AJ 76 hydrochloride],66.5 ± 24%
10,C[C@H]1CCC/C=C/[C@@H]2C[C@H](O)C[C@H]2[C@H](O)/C=C/C(=O)O1 [Brefeldin A],< 0%
11,CCCN(CCC)C1CCc2cccc(O)c2C1 (stereo not drawn) [8-Hydroxy-DPAT hydrobromide],121 ± 11%
12,Oc1ccc2c3c1O[C@H]1c4c(c5ccccc5n4Cc4ccccc4)C[C@@]4(O)C(C2)N(CC2CC2)CC[C@]314 [N-Benzylnaltrindole hydrochloride],< 0%
13,"C[N+]1(C)CCc2cc3c(cc2C1C1OC(=O)c2c1ccc1c2OCO1)OCO3 (single isomer, unassigned; (-)) [(-)-Bicuculline methobromide]",131 ± 20%
14,Ic1cncc(OC[C@@H]2CCN2)c1,137 ± 16%
15,C[C@H](N)Cn1ccc2cc(F)c(Cl)cc21 [Ro 60-0175 fumarate],115 ± 28%
16,"C=CCN1CC[C@]2(C)c3cc(O)ccc3C[C@H]1C2C (single isomer, unassigned; (+))",97.7 ± 5.9%
17,CCCN1CCO[C@@H]2c3cc(O)ccc3OC[C@H]21,96 ± 2.6%

row,Compound,parasite growth
1,CCCCC/C=C\C/C=C\C/C=C\C/C=C\CCCC(=O)Nc1ccc(O)cc1,31.3 ± 14%
2,Cc1nnc2n1-c1sc(CCC(=O)N3CCOCC3)cc1C(c1ccccc1Cl)=NC2,132 ± 22%
3,CNCCc1cnc[nH]1 [N α-Methylhistamine dihydrochloride],102 ± 1.5%
4,CCC1(C2=NCCN2)Cc2ccccc2O1 (stereo not drawn) [Efaroxan hydrochloride],113 ± 6.3%
5,"CN(C(=O)Cc1ccc(Cl)c(Cl)c1)[C@H](CN1CCCC1)c1ccccc1 [ICI-199,441 hydrochloride]",49.6 ± 10%
6,O=C1C2CCN(CC2)C1(CO)CO,144 ± 4%
7,CC(C)C[C@H]1C(=O)N2CCC[C@H]2[C@]2(O)O[C@](NC(=O)[C@@H]3C=C4c5cccc6[nH]c(Br)c(c56)C[C@H]4N(C)C3)(C(C)C)C(=O)N12 [Bromocriptine mesylate],13.6 ± 8.4%
8,Cn1c2c(c3ccccc31)CCNCC2,118 ± 15%
9,"CC(=O)N1CC[N+](C)(C)CC1 [4-Acetyl-1,1-dimethylpiperazinium iodide]",130 ± 13%
10,O=C(O)/C=C/CO [trans-4-Hydroxycrotonic acid],108 ± 8.3%
11,"Clc1ccc(N2CCN(Cc3c[nH]c4ncccc34)CC2)cc1 [L-745,870 trihydrochloride]",72.9 ± 7.7%
12,CN1[C@@H]2CC[C@H]1C[C@@H](OC(c1ccc(F)cc1)c1ccc(F)cc1)C2 [3α-Bis-(4-fluorophenyl) methoxytropane hydrochloride],40.3 ± 22%
13,CC(C)(C)NCC(O)COc1cccc2[nH]c(C#N)cc12 (stereo not drawn) [Cyanopindolol hemifumarate],130 ± 6.7%
14,CC(=O)[C@H]1CC[C@H]2[C@@H]3CC[C@H]4C[C@](C)(O)CC[C@]4(C)[C@H]3CC[C@]12C [Ganaxolone],147 ± 17%
15,O[C@H]1[C@H](O)[C@@H](O)CN2CC[C@H](O)[C@H]12 [Castanospermine],150 ± 7.6%
16,CC[C@@H](CO)NC(=O)[C@@H]1C=C2c3cccc4[nH]cc(c34)C[C@H]2N(C)C1 [Methylergometrine maleate],177 ± 41%
